Source: PubChem BioAssay
TDP1 cell CPT: qHTS for Inhibitors of human tyrosyl-DNA phosphodiesterase 1 (TDP1): qHTS in cells in presence of CPT. 420,000 tested, 12% active. chicken DT40 Tdp1-/-;hTDP1 cells + 20 nM CPT, ATP luminescence, 48 h. AID 686979, 2013. Potency, µM (top dose mostly 46.2 µM), for inactives: at the highest dose activity change, negative = growth inhibition, actives largely listed as inhibitors; note: nearly all actives have a fitted effect of over 55% in size
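Cell growth measured by CellTiter-Glo luminescence after a minimum 48 h, 37 C compound exposure with 20 nM CPT in Tdp1-knockout DT40 cells stably expressing hTDP1, seeded 400/well; qHTS titration format.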
TDP1 block: qHTS Assay for Inhibitors of Tyrosyl-DNA Phosphodiesterase (TDP1); Tyrosyl-DNA phosphodiesterase 1 (Homo sapiens), Q9NUW8; recombinant TDP1, AlphaScreen DNA substrate cleavage; Potency, µM (highest dose often 130 µM), without a hit: at the top dose activity change, negative = inhibition, actives largely listed as inhibitors; 350,000 tested, 0.28% active; AID 485290, 2010; note: nearly all actives have a fitted effect of over 40% in size
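Here, a 5' biotin and 3' phosphotyrosine-FITC DNA oligonucleotide reports Tdp1 activity: intact substrate bridges AlphaScreen beads, while cleavage leaves a 3' phosphate and drops signal. All incubations at room temperature.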
RORgamma inh: qHTS for inhibitors of ROR gamma transcriptional activity; Potency, µM (highest dose often 53.6 µM), without a hit: top-dose activity change, negative = inhibition, hits mostly inhibitors; 310,000 tested, 5.4% active; AID 2551, 2010; Drosophila S2 Gal4-RORgamma UAS-luciferase reporter, 20 h; note: nearly all actives have a fitted effect of over 60% in size
Target sequence (P51450 whole entry, looked up, the tested form may be a part): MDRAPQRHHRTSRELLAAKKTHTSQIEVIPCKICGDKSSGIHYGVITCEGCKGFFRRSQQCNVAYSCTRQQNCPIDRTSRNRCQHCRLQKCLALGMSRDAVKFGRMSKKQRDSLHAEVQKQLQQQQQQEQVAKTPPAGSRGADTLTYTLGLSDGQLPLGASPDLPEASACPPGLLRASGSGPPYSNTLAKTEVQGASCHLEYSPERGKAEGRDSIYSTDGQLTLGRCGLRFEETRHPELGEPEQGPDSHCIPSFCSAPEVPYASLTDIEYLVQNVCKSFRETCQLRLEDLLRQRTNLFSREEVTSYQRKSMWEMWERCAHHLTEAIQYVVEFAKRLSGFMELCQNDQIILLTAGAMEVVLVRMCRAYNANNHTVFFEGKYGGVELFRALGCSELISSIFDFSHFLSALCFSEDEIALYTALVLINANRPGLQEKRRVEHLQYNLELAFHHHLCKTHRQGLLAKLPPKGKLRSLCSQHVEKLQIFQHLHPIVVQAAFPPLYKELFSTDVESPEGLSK
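Luciferase reporter read in Schneider cells carrying Gal4-RORγ (mouse) and UAS-Photinus luciferase; cells given compound 1 h before 700 uM copper sulfate induction, then incubated 20 h at ambient temperature.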
Gal4-VP16 FLuc: VP16 counterscreen qHTS for inhibitors of ROR gamma transcriptional activity. Potency, µM (series often up to 53.6 µM), for inactives: at the highest dose activity, negative = inhibition, most hits filed as inhibitors. AID 2546, 2010. 310,000 tested, 3.5% active. Drosophila S2 Gal4-VP16 UAS-luciferase, luminescence, 20 h;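 note: Gal4-VP16 expression switched on by copper sulfate through the metallothionein promoter; nearly all actives have a fitted effect of over 50% in size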
TDP1 cell noCPT: qHTS for Inhibitors of human tyrosyl-DNA phosphodiesterase 1 (TDP1): qHTS in cells in absence of CPT; DT40 Tdp1-/- hTDP1 cells, no CPT, ATP luminescence, 48 h; AID 686978, 2013; 420,000 tested, 15% active; Potency, µM (top dose mostly 46.2 µM), for inactives: at the top dose activity change, negative = growth inhibition, most hits filed as inhibitors; note: nearly all actives have a fitted effect of over 55% in size
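No-CPT arm: Tdp1-/-;hTDP1 DT40 cells (400/well) plus compounds, incubated ≥48 hr at 37 °C. Readout CellTiter-Glo luminescence.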
Active calls of the source: *; [ ] = remark or other dose. An excerpt weighted towards active compounds, which were near 19% of everything screened. Calls come from the whole dose curve; as a rule, active = well fitted curve in the direction sought with a large enough effect; inconclusive = small, poorly fitted or top-dose-only effect, or another doubt; inactive = no such curve, though single readings can be large; an effect the other way counts as inactive or inconclusive. % is set by controls: 0 for no effect and ±100 for the full control effect; potency is the fitted concentration of half-maximal effect.

For COc1cc2c(cc1O)C[C@H]1c3c(cc(O)c(OC)c3-2)CCN1C the results were TDP1 cell CPT -2%, TDP1 block 2%[21 µM], RORgamma inh 0%[16.9 µM], Gal4-VP16 FLuc 3%[17 µM] and TDP1 cell noCPT -2%.
For CCc1ccc(-n2nc(C)c3c(C(=O)NCCc4ccc(OC)c(OC)c4)cc(C)nc32)cc1 the results were TDP1 cell CPT 18µM*, TDP1 block 3% and TDP1 cell noCPT 18µM*.
Screening Cc1cc(C)cc(-n2c(/C=C/c3cccc(F)c3)nc3ccccc3c2=O)c1 returned TDP1 cell CPT 21µM*, TDP1 block 3% and TDP1 cell noCPT inconclusive.
Screening NCCCC[C@H](N[C@@H](CCc1ccccc1)C(=O)O)C(=O)N1CCC[C@H]1C(=O)O returned TDP1 cell CPT -2%, TDP1 block 12%[21 µM], RORgamma inh -30%, Gal4-VP16 FLuc 2% and TDP1 cell noCPT inconclusive.
For C[C@H](CCC(=O)O)C[C@H](C)C[C@H](C)C(=O)/C=C(\O)[C@H](C)C[C@H](C)C/C=C/[C@@H](C)[C@@H](O)[C@@H](C)[C@@H](O)C[C@@H]1CC[C@@](C)([C@H]2CC[C@@](C)([C@@H](C)O)O2)O1 the results were TDP1 block 2%, RORgamma inh -2% and Gal4-VP16 FLuc -7%.
Screening COCCCn1c(N)c(C(=O)Nc2ccccc2)c2nc3ccccc3nc21 returned TDP1 cell CPT 29µM*, TDP1 block 5%, RORgamma inh -7%, Gal4-VP16 FLuc -25% and TDP1 cell noCPT inconclusive.
For CC(=O)c1cccc(NC(=O)c2cc3c(s2)-c2c(C)cccc2OC3)c1 the results were TDP1 cell CPT inconclusive, TDP1 block -2% and TDP1 cell noCPT 16µM*.
`O=S(=O)(NCc1ccncc1)c1ccc(F)c(F)c1` gave TDP1 cell CPT 10µM* and TDP1 cell noCPT 6.5µM*.
Screening CCN(CC)C(=O)c1ccc(NC(=O)COc2ccc([N+](=O)[O-])cc2Cl)cc1 returned TDP1 cell CPT inconclusive, TDP1 block 4%, RORgamma inh 33%, Gal4-VP16 FLuc -2% and TDP1 cell noCPT 21µM*.
C/C=C(\C)C(=O)OC1CC(OC(C)=O)[C@@]2(C(=O)OC)COC3C2[C@@]12CO[C@](O)(C(=O)OC)C2[C@](C)(C12OC1(C)C1CC2OC2OC=C[C@]21O)C3O (some centres undefined) was read as TDP1 cell CPT 9%, TDP1 block 5%[56.1 µM], RORgamma inh 22%, Gal4-VP16 FLuc -14% and TDP1 cell noCPT -6%.
Screening OCCN1CCN(CCCN2c3ccccc3Sc3ccc(C(F)(F)F)cc32)CC1 returned TDP1 cell CPT 16µM*, TDP1 block 5%, RORgamma inh -5%, Gal4-VP16 FLuc inconclusive and TDP1 cell noCPT 18µM*.
For O=C(c1ccc(Cl)cc1)c1cn(Cc2ccccc2)c2cc3c(cc2c1=O)OCCO3 the results were TDP1 cell CPT inconclusive, TDP1 block 10% and TDP1 cell noCPT 23µM*.
C=CCNc1nnc(Sc2ncccc2[N+](=O)[O-])s1 was read as TDP1 cell CPT 5.2µM*, TDP1 block 9%, RORgamma inh -23%, Gal4-VP16 FLuc -4% and TDP1 cell noCPT 7.3µM*.
COC(=O)C1=C(c2cccc(C#N)c2)C[C@@H]2CC[C@H]1N2C(=O)N1CCCC1 was read as TDP1 cell CPT inconclusive, TDP1 block 0% and TDP1 cell noCPT 18µM*.
For CC(=O)Nc1ccccc1C(=O)OCc1ccc(F)cc1 the results were TDP1 cell CPT -6%, TDP1 block 1%, RORgamma inh inconclusive, Gal4-VP16 FLuc -15% and TDP1 cell noCPT inconclusive.
`C[C@]12CC[C@H]3[C@@H](CCC4=CC(=O)CC[C@@]43C)[C@@H]1CC[C@@H]2C(=O)CO` gave TDP1 cell CPT inconclusive, TDP1 block 12%, RORgamma inh inconclusive, Gal4-VP16 FLuc 2% and TDP1 cell noCPT 10µM*.
`CCC[C@H](N[C@@H](CCC)[C@H](O)c1ccccc1)[C@H](O)c1ccccc1` gave TDP1 cell CPT 26µM* and TDP1 cell noCPT 23µM*.
For COc1ccc(-c2nc(CSCC(=O)N3CCN(c4ccc(F)cc4)CC3)c(C)o2)cc1 the results were TDP1 cell CPT 13µM*, TDP1 block 10% and TDP1 cell noCPT 8.2µM*.
`C=CCCC[C@@H]1OC(=O)CNC(=O)C([C@@H](C)CC)NC(=O)[C@@H]2CCCN2C(=O)C([C@@H](C)CC)OC(=O)[C@H](Cc2ccccc2)N(C)C(=O)[C@H](C(C)C)NC(=O)C1(C)C` (some centres undefined) gave TDP1 cell CPT 13µM* and TDP1 cell noCPT 16µM*.
CC(C)c1ccc(NC(=O)C2CCN(S(=O)(=O)c3ccc(Br)s3)CC2)cc1 was read as TDP1 cell CPT inconclusive, TDP1 block -2%[12.3 µM] and TDP1 cell noCPT inconclusive.
Screening Fc1ccc(C(OCCN2CCN(C/C=C/c3ccccc3)CC2)c2ccc(F)cc2)cc1 returned TDP1 cell CPT 5.2µM*, TDP1 block 22% and TDP1 cell noCPT 3.3µM*.
O=C(CCN1CCN(c2ccccc2)CC1)c1ccc(Br)cc1 was read as TDP1 cell CPT 9.2µM*, RORgamma inh 35µM*, Gal4-VP16 FLuc inconclusive and TDP1 cell noCPT 5.8µM*.
Screening COc1cc(OC)c(/C=C2\C(=O)Nc3ccccc32)c(OC)c1 returned TDP1 cell CPT 2.6µM* and TDP1 cell noCPT 2.6µM*.
Screening CCCN[C@@H]1CCc2c(OC)cccc2[C@@H]1C returned TDP1 cell CPT 13%, TDP1 block 4%, RORgamma inh 0%, Gal4-VP16 FLuc -4% and TDP1 cell noCPT -22%.
For CCOP(=O)(OCC)c1nc(-c2ccc(C)cc2)oc1NCc1ccccc1 the results were TDP1 cell CPT inconclusive, TDP1 block 8%, RORgamma inh inconclusive, Gal4-VP16 FLuc -3% and TDP1 cell noCPT inconclusive.
`CSCC[C@H](NC(=O)[C@H](CC(C)C)NC(=O)[C@@H](Cc1cnc[nH]1)NC(=O)[C@H](Cc1ccccc1)NC(=O)[C@@H](Cc1ccccc1)NC(=O)[C@@H](N)Cc1ccc(O)cc1)C(N)=O` gave TDP1 block 10%, RORgamma inh 1% and Gal4-VP16 FLuc -12%.
Screening O=C(CCl)c1ccc(Cl)cc1Cl returned TDP1 cell CPT 22µM*, TDP1 block 7%, RORgamma inh 8.9µM*, Gal4-VP16 FLuc inconclusive and TDP1 cell noCPT 14µM*.
c1cncc(CNC2=NCCCCC2)c1 was read as TDP1 cell CPT 2%, TDP1 block -2%, RORgamma inh 9%, Gal4-VP16 FLuc 0% and TDP1 cell noCPT 4%.
`CCOP(=O)(OCC)/C(C#N)=C/c1ccc(-c2ccc(F)cc2F)o1` gave TDP1 cell CPT 15µM*, TDP1 block -4%, RORgamma inh 42%, Gal4-VP16 FLuc -9% and TDP1 cell noCPT inconclusive.
Screening CCC1(CC)C(=O)N(Cc2ccccc2)C(=O)N(Cc2ccccc2)C1=O returned TDP1 cell CPT inconclusive, TDP1 block 4%, RORgamma inh -2%, Gal4-VP16 FLuc -5% and TDP1 cell noCPT inconclusive.
